This is a sample that favours compounds with a hit; in the whole collection about 0.9% have one here.
APEX1 inh: blocks human APE1 abasic DNA cleavage | P27695 | recombinant APE1, TAMRA/BHQ-2 abasic DNA cleavage fluorescence | Potency, µM (titrated, usually from 65.8 µM), inactives show at the top dose activity change, negative = inhibition, hits mostly inhibitors | 0.35% of 350,000 active | AID 2517;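 note: plate controls were vehicle for no effect and reference inhibitor for full effect; nearly all actives have a fitted effect of over 55% in size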
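Substrate: short duplex with […] THF abasic site, 5'-TAMRA and 3'-BHQ-2, 50 nM final. APE1 at 0.75 nM, preincubated 15 min RT with compound. Fluorescence increase from first to third read measured activity.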
BLM helicase inh: inhibitors of human Bloom syndrome helicase BLM | P54132 | recombinant BLM DNA unwinding, fluorescence dequenching | Potency, µM (highest dose often 56.1 µM), for the others: at the top dose activity change, negative = inhibition, usual class: inhibitors | 0.2% of 350,000 active | AID 2528;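 note: plate controls were vehicle for no effect and no enzyme for full effect; nearly all actives have a fitted effect of over 35% in size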
Target sequence (P54132 whole entry, looked up): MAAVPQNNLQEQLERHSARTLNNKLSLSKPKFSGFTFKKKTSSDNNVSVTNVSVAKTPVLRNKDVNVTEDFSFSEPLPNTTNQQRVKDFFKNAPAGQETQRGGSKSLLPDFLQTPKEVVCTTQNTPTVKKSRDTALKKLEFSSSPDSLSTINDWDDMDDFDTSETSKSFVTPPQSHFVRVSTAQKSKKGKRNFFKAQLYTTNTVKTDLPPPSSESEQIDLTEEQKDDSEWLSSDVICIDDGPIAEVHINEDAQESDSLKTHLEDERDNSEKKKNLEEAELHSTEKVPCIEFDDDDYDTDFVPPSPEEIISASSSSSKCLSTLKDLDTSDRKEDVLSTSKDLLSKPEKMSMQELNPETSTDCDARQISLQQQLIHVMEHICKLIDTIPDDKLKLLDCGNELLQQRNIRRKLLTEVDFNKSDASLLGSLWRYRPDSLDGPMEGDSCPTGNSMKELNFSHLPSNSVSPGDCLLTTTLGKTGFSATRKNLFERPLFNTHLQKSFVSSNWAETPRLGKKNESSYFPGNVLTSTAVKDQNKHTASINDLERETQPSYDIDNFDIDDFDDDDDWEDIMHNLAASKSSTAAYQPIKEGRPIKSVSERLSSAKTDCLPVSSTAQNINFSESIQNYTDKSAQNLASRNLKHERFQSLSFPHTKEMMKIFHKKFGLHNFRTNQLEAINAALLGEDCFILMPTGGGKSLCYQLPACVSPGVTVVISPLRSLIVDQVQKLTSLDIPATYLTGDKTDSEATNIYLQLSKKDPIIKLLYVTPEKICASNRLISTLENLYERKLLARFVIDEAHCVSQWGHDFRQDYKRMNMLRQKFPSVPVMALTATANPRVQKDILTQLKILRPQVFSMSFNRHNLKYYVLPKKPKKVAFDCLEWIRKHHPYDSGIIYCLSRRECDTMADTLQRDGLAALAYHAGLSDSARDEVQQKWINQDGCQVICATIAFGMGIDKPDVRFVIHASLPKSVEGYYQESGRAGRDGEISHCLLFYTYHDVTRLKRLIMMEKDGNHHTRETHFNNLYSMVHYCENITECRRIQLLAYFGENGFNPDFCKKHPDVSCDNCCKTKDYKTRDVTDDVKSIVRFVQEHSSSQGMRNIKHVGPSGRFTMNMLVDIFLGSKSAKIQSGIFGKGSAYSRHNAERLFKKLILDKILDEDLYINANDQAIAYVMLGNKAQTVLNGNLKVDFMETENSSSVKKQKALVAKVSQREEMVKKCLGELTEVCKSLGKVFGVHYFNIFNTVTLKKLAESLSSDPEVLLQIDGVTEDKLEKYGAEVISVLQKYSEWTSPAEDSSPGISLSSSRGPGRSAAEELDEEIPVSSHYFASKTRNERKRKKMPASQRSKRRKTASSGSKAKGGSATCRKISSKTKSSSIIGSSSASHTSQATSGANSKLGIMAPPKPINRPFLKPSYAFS
TDP1 block: TDP1 (human) enzyme inhibition; Q9NUW8; recombinant TDP1, AlphaScreen DNA substrate cleavage; Potency, µM (doses to about 130 µM), for inactives: at the top dose activity change, negative = inhibition, hits mostly inhibitors; 0.28% of 350,000 active; note: nearly all actives have a fitted effect of over 40% in size
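Recombinant human Tdp1 (E. coli-expressed, 1 nM final) preincubated with compounds 15 min at room temperature, then 5'-biotin/3'-phosphotyrosine-FITC DNA substrate (15 nM final) added for 5 min. AlphaScreen beads (10 ug/ml final) added 10 min; cleavage lowers signal.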
Lamin A splicing: modulators of lamin A splicing; HeLa LMNA splicing GFP/RFP minigene ratio, 48 h; Potency, µM (doses to about 46.1 µM), for the others: at the top dose ratio change, negative = inhibition, actives largely listed as inhibitors; 0.01% of 200,000 active; AID 1487; active = well fitted inhibition curve with a large enough effect in the signal ratio, with a control signal flat, not every such curve was filed as active; inconclusive = small, poorly fitted or top-dose-only effect, or effect the other way, or a change in a side signal; the % refers to the signal ratio
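S3 HeLa stable clones carrying a lamin A-EGFP splicing minigene plus DsRed2 were seeded at 600 cells/well in Opti-MEM with 2% FBS, pin-dosed and incubated 48 h at 37°C. Acumen cytometry (488 nm) gave the GFP/RFP total-intensity ratio.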
RECQ1 inh: inhibitors of human RECQ1 DNA helicase. 0.54% of 240,000 active. Potency, µM (doses to about 57.3 µM), for inactives: at the top dose activity, negative = inhibition, usual class: inhibitors. RECQ1 DNA unwinding, red fluorescence kinetic read;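 note: plate controls were vehicle for no effect and no enzyme for full effect; nearly all actives have a fitted effect of over 30% in size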
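50 nM RECQ1T1 preincubated 15 min with compound in Tris pH 8.0 buffer with MgCl2, DTT, Tween-20 and 2.5 ug/ml poly(dI-dC); started with 200 nM TAMRA/BHQ-2 forked duplex and 2 mM ATP. Unwinding read as fluorescence (525/598 nm), two reads 2 h apart.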
GCN5L2 inh: GCN5L2 (KAT2A) acetyltransferase inhibition; 0.21% of 390,000 active; GCN5L2 HAT assay, ThioGlo1 CoA-SH fluorescence; Potency, µM (series often up to 58.9 µM), inactives show at the top dose activity change, negative = inhibition, actives largely listed as inhibitors; AID 504327
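GCN5L2 (20nM final) in 50mM HEPES, 0.1mM EDTA pH 7.5, 0.01% Tween-20 was preincubated 15 min at room temperature with compound, then given ThioGlo1 (50uM), H3(1-25) peptide (75uM) and acetyl-CoA (70uM); CoA-thiol fluorescence (Ex340/Em540) was read at 0 and 20 min.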
Starred values were filed as active, the others as inactive; i = inactive; ? = inconclusive; . = no result shown; ! = not active in a repeat; [ ] = dose if it differs, or a comment. Unless noted, calls come from the whole dose curve; as a rule, active = well fitted curve in the direction sought with a large enough effect; inconclusive = small, poorly fitted or top-dose-only effect, or another doubt; inactive = no such curve, though single readings can be large; an effect the other way counts as inactive or inconclusive. Unless noted, % is set by controls: 0 for no effect and ±100 for the full control effect; potency is the fitted concentration of half-maximal effect.

SMILES	APEX1 inh	BLM helicase inh	TDP1 block	Lamin A splicing	RECQ1 inh	GCN5L2 inh
O=C(O)c1ccc(Cl)c(S(=O)(=O)N2CCCC2)c1	28µM*	3%	50µM*	.	-4%	-3%
Cc1cc(=O)oc2c(CN3CCCCC3)c(O)c(Cl)cc12	0%	4%	2%	-21%	-6%	?
CCOC(=O)c1cc(-c2ccccc2)sc1NC(=O)CN1C(=O)NC(CC)(c2ccccc2)C1=O (configuration not stated)	6%	-5%	2%	-1%	i	-6%
CC(=O)N[C@@H](CC(=O)O)C(=O)N[C@@H](CCC(=O)O)C(=O)O	3.5µM*!	-1%	16µM*!	?	?	2%[21.4 µM]
COc1ccc(CN(Cc2ccccc2)C(=O)CN2CCN(C)CC2)cc1COc1ccc(NC(C)=O)cc1	.	.	-8%	.	.	.
O=C1c2ccccc2C(=O)N1c1noc2ccccc12	.	.	1%	.	.	.
CCCN1CCC(=O)N(CCSc2ccc(Br)cc2)CC1	3%	2%	6%	.	i	.
COCc1cc(C)nc(OCC(=O)N/N=C/c2ccc(-c3cc([N+](=O)[O-])ccc3C)o2)c1C#N	-5%	-3%	0%	-13%	-14%	-9%
Cc1cc2c(n1-c1ccc(C(=O)O)cc1)CCCCC2	6µM*	-1%	.	.	.	-29%
O=c1c2nc(Br)n([C@@H]3O[C@@H]4CO[P@@](O)(=S)O[C@H]4[C@H]3O)c2nc2[nH]c(-c3ccccc3)cn12	13µM*	-6%	22µM*	.	-1%	-18%
Cc1ccc(NC(=O)COC(=O)CCC2CCCC2)c(Br)c1	6%	.	56µM*	.	.	-8%
CCOC(=O)c1ccc(NC(=O)c2c(NCc3cccs3)sc3c2CCCCC3)cc1	.	-6%	6%	10%[46 µM]	.	22µM*
O=C(NCCc1ccc(Cl)cc1)c1ccc(Cn2c(=O)[nH]c3ccccc3c2=O)cc1	0%	-29%	28µM*	?	.	-1%
COc1ccc(C2CC(c3ccccc3)Oc3cc4c(cc32)OCO4)cc1 (configuration not stated)	-4%	-9%	20%	.	-13%	.
O=C(CSc1nnc(SCc2ccccc2)s1)N/N=C/C=C/c1ccco1	13µM*	25µM*	-14%	-10%	22µM*	?
COc1cccc(C2c3c(ncn(-c4cccc(Cl)c4)c3=N)Oc3ccc4ccccc4c32)c1 (configuration not stated)	.	.	7%	.	.	.
O=C(CSc1nc(-c2ccco2)nc2cc(=O)[nH]n12)Nc1ccccc1Cl	.	1%	.	.	.	18%
C#CCSc1nc2sc3c(c2c(=O)n1C)CCC3	9.5µM*	6%	.	.	.	4%
COc1ccc(C2/C=C\CN(S(=O)(=O)CC34CCC(CC3=O)C4(C)C)CC(=O)N2Cc2ccc(F)cc2)cc1 (configuration not stated)	-2%	-10%	7%	.	-11%	.
Cc1c(NC(=O)/C(C#N)=C/c2ccccc2)c(=O)n(-c2ccccc2)n1C	10%	-1%	5%	.	-8%	-18%
